Assay results taken from paper PMC5540273 (PLoS ONE, 2017).

test system: CDKL2; settings: concentration: 1 μM,replicates: in singlicate; n = 1
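Note: KINOMEscan kinase panel screen.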

SMILES	%Inh [%]
Cc1n[nH]c2ccc(-c3cc(OC[C@@H](N)Cc4ccccc4)cnc3-c3ccoc3)cc12.O=C(O)C(F)(F)F.O=C(O)C(F)(F)F [GSK507358]	57
CC(C)Nc1cc(-c2ccc3c(N)n[nH]c3c2)nc(N)n1 [GSK2221681]	0
CNC(=O)c1ccccc1Sc1ccc2c(/C=C/c3ccccn3)n[nH]c2c1	28
Cl.Cl.NC[C@H](Cc1ccc(C(F)(F)F)cc1)NC(=O)c1cc(Br)c(-c2ccnc3[nH]ccc23)s1 [GSK1487252]	0
Cl.Cl.Nc1nc(-c2ccc3c(N)n[nH]c3c2)cc(N2CCCC(NC(=O)c3ccccc3)C2)n1 (stereo not drawn) [GSK2286775]	5
O=C(NCCCN1CCOC1=O)c1cnc(NCc2cc(Cl)ccc2Cl)nc1NC1CCCC1	13
CN(C)CC(O)COc1ccc(Nc2nccc(-c3cnn4nc(N5CCOCC5)ccc34)n2)cc1 (stereo not drawn) [GW767488]	100
Cc1ccc(-n2nc(C(C)(C)C)cc2NC(=O)Nc2ccc(OCCN3CCOCC3)c3ccccc23)cc1 [GW839464]	0
Cc1cc(C(=O)Nc2ccc(Oc3ccc4nc(NC(=O)C5CC5)cn4n3)cc2)nn1-c1ccccc1	94
C=CC(=O)Nc1cc2c(Nc3ccc(F)c(Cl)c3)ncnc2cc1OCCCN1CCOCC1 [GW781483]	0
Cc1cc2cn[nH]c2cc1-c1cccc2c(N)c(C(N)=O)nnc12	28
C[C@@H]1CCN(C(=O)CC#N)C[C@@H]1N(C)c1ncnc2[nH]ccc12	0
CC(C)N1C(=O)Cc2cc(Nc3ncc(C(F)(F)F)c(NCc4cccc(S(C)(=O)=O)c4)n3)ccc21	19
C[C@H]1Oc2cc(cnc2N)-c2c(nn(C)c2C#N)CN(C)C(=O)c2ccc(F)cc21	0
Cc1occc1-c1nc(N)c(OC[C@@H](N)Cc2c[nH]c3ccccc23)cc1-c1cc2c(C)n[nH]c2cn1 [GSK1660450]	17
Cc1ccc2c(-c3ccncc3)c(-c3ccc(F)cc3)nn2c1.Cl [GW461484]	12
CCN(CC)CCCCNc1ncc2cc(-c3c(Cl)cccc3Cl)c(NC(=O)NC(C)(C)C)nc2n1	0
CCN(CC)CCOc1ccc(Nc2ncc3cc(-c4c(Cl)cccc4Cl)c(=O)n(C)c3n2)cc1 [SB-601273]	100
NC(=O)c1cc(-c2ccccc2)cc2c(C3CCNCC3)c[nH]c12 [GSK301362]	30
CCn1c(-c2nonc2N)nc2c(C#CC(C)(C)O)nc(OCCN)cc21.Cl.Cl [GSK902056]	21
O=C(NCCNc1ccnc(NCc2ccc(F)cc2)n1)c1cc2ccccc2s1 [GSK1379944]	25
Cl.Oc1cc(-c2nc(-c3ccccc3)[nH]c2-c2ccncc2)ccc1Cl [SB-386023]	0
COc1ccc(C[C@@H](CN)NC(=O)c2cc(Br)c(-c3ccnc4[nH]ccc34)s2)cc1.Cl.Cl [GSK1389063]	40
Cl.Cl.NC[C@H](CC1CCCCC1)NC(=O)c1cc(Br)c(-c2ccnc3[nH]ccc23)s1 [GSK1581427]	18
CN(C)CCOc1ccc(-c2cc(-c3c[nH]nc3-c3ccccn3)ccn2)cc1 [GW835314]	0
C[C@@H](Oc1cc(-c2cnn(C3CCNCC3)c2)cnc1N)c1c(Cl)ccc(F)c1Cl	22
Nc1nc(Nc2ccccc2)cc(-c2ccc3c(N)n[nH]c3c2)n1 [GSK2225749]	15

test system: CDKL3; settings: concentration: 1 μM,replicates: in singlicate; n = 1

SMILES	%Inh [%]
Cc1n[nH]c2ccc(-c3cc(OC[C@@H](N)Cc4ccccc4)cnc3-c3ccoc3)cc12.O=C(O)C(F)(F)F.O=C(O)C(F)(F)F [GSK507358]	0
CC(C)Nc1cc(-c2ccc3c(N)n[nH]c3c2)nc(N)n1 [GSK2221681]	0
CNC(=O)c1ccccc1Sc1ccc2c(/C=C/c3ccccn3)n[nH]c2c1	0
Cl.Cl.NC[C@H](Cc1ccc(C(F)(F)F)cc1)NC(=O)c1cc(Br)c(-c2ccnc3[nH]ccc23)s1 [GSK1487252]	0
Cl.Cl.Nc1nc(-c2ccc3c(N)n[nH]c3c2)cc(N2CCCC(NC(=O)c3ccccc3)C2)n1 (stereo not drawn) [GSK2286775]	0
O=C(NCCCN1CCOC1=O)c1cnc(NCc2cc(Cl)ccc2Cl)nc1NC1CCCC1	29
CN(C)CC(O)COc1ccc(Nc2nccc(-c3cnn4nc(N5CCOCC5)ccc34)n2)cc1 (stereo not drawn) [GW767488]	99
Cc1ccc(-n2nc(C(C)(C)C)cc2NC(=O)Nc2ccc(OCCN3CCOCC3)c3ccccc23)cc1 [GW839464]	100
Cc1cc(C(=O)Nc2ccc(Oc3ccc4nc(NC(=O)C5CC5)cn4n3)cc2)nn1-c1ccccc1	23
C=CC(=O)Nc1cc2c(Nc3ccc(F)c(Cl)c3)ncnc2cc1OCCCN1CCOCC1 [GW781483]	11
Cc1cc2cn[nH]c2cc1-c1cccc2c(N)c(C(N)=O)nnc12	0
C[C@@H]1CCN(C(=O)CC#N)C[C@@H]1N(C)c1ncnc2[nH]ccc12	15
CC(C)N1C(=O)Cc2cc(Nc3ncc(C(F)(F)F)c(NCc4cccc(S(C)(=O)=O)c4)n3)ccc21	0
C[C@H]1Oc2cc(cnc2N)-c2c(nn(C)c2C#N)CN(C)C(=O)c2ccc(F)cc21	5
Cc1occc1-c1nc(N)c(OC[C@@H](N)Cc2c[nH]c3ccccc23)cc1-c1cc2c(C)n[nH]c2cn1 [GSK1660450]	0
Cc1ccc2c(-c3ccncc3)c(-c3ccc(F)cc3)nn2c1.Cl [GW461484]	0
CCN(CC)CCCCNc1ncc2cc(-c3c(Cl)cccc3Cl)c(NC(=O)NC(C)(C)C)nc2n1	16
CCN(CC)CCOc1ccc(Nc2ncc3cc(-c4c(Cl)cccc4Cl)c(=O)n(C)c3n2)cc1 [SB-601273]	6
NC(=O)c1cc(-c2ccccc2)cc2c(C3CCNCC3)c[nH]c12 [GSK301362]	0
CCn1c(-c2nonc2N)nc2c(C#CC(C)(C)O)nc(OCCN)cc21.Cl.Cl [GSK902056]	0
O=C(NCCNc1ccnc(NCc2ccc(F)cc2)n1)c1cc2ccccc2s1 [GSK1379944]	0
Cl.Oc1cc(-c2nc(-c3ccccc3)[nH]c2-c2ccncc2)ccc1Cl [SB-386023]	22
COc1ccc(C[C@@H](CN)NC(=O)c2cc(Br)c(-c3ccnc4[nH]ccc34)s2)cc1.Cl.Cl [GSK1389063]	62
Cl.Cl.NC[C@H](CC1CCCCC1)NC(=O)c1cc(Br)c(-c2ccnc3[nH]ccc23)s1 [GSK1581427]	0
CN(C)CCOc1ccc(-c2cc(-c3c[nH]nc3-c3ccccn3)ccn2)cc1 [GW835314]	12
C[C@@H](Oc1cc(-c2cnn(C3CCNCC3)c2)cnc1N)c1c(Cl)ccc(F)c1Cl	24
Nc1nc(Nc2ccccc2)cc(-c2ccc3c(N)n[nH]c3c2)n1 [GSK2225749]	0
